Reference: PubChem BioAssay (NCATS)
“And” between values parts separate entries of the source, which are not always exact repeats. Equal entries are not always repeated. Results filed as inconclusive are left out. Values without a mark were called inactive. The source made the active and inactive calls. Calls come from the whole dose curve; as a rule, active = well fitted cell-killing curve with a large enough effect; inconclusive = small, poorly fitted or top-dose-only effect; inactive = flat fitted curve, though single readings scatter.

Key:
[1] = Cellular viability qHTS for adrenocortical cancer (ACC) cell line SW-13 (AID 1963989); conditions: SW-13 ACC cells viability, CellTiter-Glo, 48 h; activity (max response): active compounds read low; note: nearly all actives have a fitted effect of over 65% in size;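 for activity (max response): cells grown in serum-free medium with ITS supplement; % is set by controls: 0 for no effect and ±100 for the full control effect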
Summary of the method: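 48 h treatment, SW-13 in ITS/DMEM serum-free; doses up to 46 uM; readout CellTiter-Glo luminescence; curve fit four-parameter logistic.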

[2] = Cellular viability qHTS for adrenocortical cancer (ACC) cell line NCI-H295R (AID 1963990); note: nearly all actives have a fitted effect of over 60% in size
Summary of the method: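 Compound titrations (up to 46 uM final) are applied to NCI-H295R cultures for 48 h at 37C. Viable cell number is estimated by CellTiter-Glo signal, normalised to DMSO and doxorubicin controls.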
Potency is the fitted concentration of half-maximal effect.

| Structure (SMILES) | activity (max response) [1] | Potency [2] | Potency [1] |
| --- | --- | --- | --- |
| Nc1ccc(C(=O)Oc2ccccc2)c(O)c1 | -6.48% | inactive | – |
| CC1=C(C(=O)Nc2cc3cn[nH]c3cc2F)C(c2ccc(C(F)(F)F)cc2)CC(=O)N1 (stereo not given) | 5.03% | inactive | – |
| C#CC1(O)CC[C@H]2[C@@H]3CCC4=CCCC[C@@H]4[C@H]3CC[C@@]21C (stereo not given in full) | 6.47% | inactive | – |
| CC(C)C[C@@H]1[C@H](c2ccccc2)OC(=O)N1CCCN1CCCCCC1 | -14.7% | inactive | – |
| Cc1c(I)c(=O)n(-c2ccccc2)n1C | 0.251% | inactive | – |
| N#Cc1ccc(N(Cc2ccc(Br)cc2)n2cnnc2)cc1 | -0.886% | inactive | – |
| O=[N+]([O-])c1cccc(S(=O)(=O)NCCNS(=O)(=O)c2cccc([N+](=O)[O-])c2)c1 | -5.4% | inactive | – |
| CCCCC(=O)OCC(=O)[C@H]1[C@H](C)C[C@H]2[C@@H]3C[C@H](F)C4=CC(=O)C=C[C@]4(C)[C@@]3(F)[C@@H](O)C[C@@]21C | 5.4% | inactive | – |
| COc1cccc(-c2c(C)n(Cc3c(F)cccc3C(F)(F)F)c(=O)n(C[C@H](NCCCC(=O)O)c3ccccc3)c2=O)c1F | 3.23% and 7.63% | inactive | – |
| Nc1ccc(S(=O)(=O)NCc2ccccc2)cc1 | -7% | inactive | – |
| CC(C)(CO)n1cc(C(=O)c2cncc(NC(=O)Cc3ccc(Cl)cn3)c2)c2cnc(N)nc21 | -13.5% | inactive | – |
| CCN(CC)CCOC(=O)C(c1ccccc1)c1ccccc1 | 0.334% | inactive | – |
| N=C1S/C(=C\c2ccc(-c3ccc4c(c3)C(=O)NC4=O)o2)C(=O)N1c1ccc(Br)cc1 | 2.9% | inactive | – |
| CCC(=O)O[C@]1(C(=O)COC)[C@@H](C)C[C@H]2[C@@H]3CCC4=CC(=O)C=C[C@]4(C)C3(F)[C@@H](O)C[C@@]21C (stereo not given in full) | 1.6% | inactive | – |
| CCN(CC)CCOc1ccccc1C(=O)CCc1ccccc1 | -19.2% | inactive | – |
| Cc1c(CN2CCN(C(=O)[C@H](C)O)CC2)sc2c(N3CCOCC3)nc(-c3cnc(N)nc3)nc12 | – | 0.398 µM (active) | 0.631 µM (active) |
| CCCCOCCOCCOCc1cc2c(cc1CCC)OCO2 | 0.496% and -9.13% | inactive | – |
| Fc1ccc(-c2nc(-c3ccccc3F)[nH]c2-c2ccncc2)cc1 | -20.2% | inactive | – |
| NCc1ccccc1Sc1ccccc1CO | -6.09% | inactive | – |
| Cc1ccc(C(C)C)cc2c(C)ccc1-2 | 0.775% | inactive | – |
| CCNC(=O)[C@H]1O[C@@H](n2cnc3c(N)nc(NCCc4ccc(CCC(=O)O)cc4)nc32)[C@H](O)[C@@H]1O | -2.22% | inactive | – |
| CC(=O)Oc1cccc2c1C(=O)c1c(OC(C)=O)cc(C(=O)O)cc1C2=O | -7.7% | inactive | – |
| CN1C(=O)N[C@@H](Cc2c[nH]c3c(Cl)cccc23)C1=O | -3.59% | inactive | – |
| CC(=O)OCC(=O)[C@@]1(O)[C@H](C)C[C@H]2[C@@H]3CCC4=CC(=O)C=C[C@]4(C)[C@@]3(F)[C@@H](O)C[C@@]21C | 2.72% | inactive | – |
| CCN(CC)CCOc1ccc(C(O)(Cc2ccc(Cl)cc2)c2ccc(C)cc2)cc1 (stereo not given) | – | 16.4 µM (active) | 20.6 µM (active) |
